# Reference: PubChem BioAssay
# Calls of active or inactive are those of the source.
# Test system: XIP peptide (Xip251-270) binding
# Experiment: small-molecule binders of XIP peptide, primary screen, biochemical, small-molecule microarray, fluorescence 635/667 nm, 0.1 µg/mL protein (AID 1182)
# Conditions: fluorescent protein binding, 635 nm, higher = more signal, called active from +8 up or from −8 down
row,Compound,composite z-score
1,Cc1ccccc1C(O)C1C=CC2C(=O)N(C)C(=O)C2N1N1CCCCC1 (centres undefined),0.547 (inactive)
2,O=C(CS)NCCCCCCNC(=O)[C@H]1C[C@H]2C(=O)N3CCC[C@H]3C(=O)N2[C@H]1c1cccc(OCCO)c1,0.517 (inactive)
3,CCCC[C@@H]1C[C@H]1[C@@H](NC(=O)c1ccc(-c2ccccc2)cc1)c1ccc(-c2ccccc2)cc1,0.0014 (inactive)
4,C=CC(COC(C)=O)NS(=O)(=O)c1ccc(Br)cc1 (centres undefined),0.264 (inactive)
5,O=C1C2C=CC(C(O)c3ccc(B(O)O)cc3)N(Nc3ccccc3)C2C(=O)N1c1ccccc1 (centres undefined),0.158 (inactive)
6,C=CC[C@]1(C(=O)N2CCOCC2)N=C(c2ccc(OCCCO)cc2)O[C@H]1c1ccccc1,0.661 (inactive)
7,COCCCNC(=O)[C@@]1(C)c2ccccc2C(=O)N(Cc2cc(C(F)(F)F)cc(C(F)(F)F)c2)[C@H]1c1ccc(CO)cc1,0.707 (inactive)
8,COc1ccc(C(=O)Nc2cccc(CN3C(=O)[C@]4(O[C@H](CC(=O)N5CCC[C@H]5CO)[C@@H]([Si](C)(C)c5ccc(OC)cc5)[C@@H]4C)c4ccccc43)c2)cc1,1.64 (inactive)
9,[N-]=[N+]=NCc1ccccc1C[C@@]1(C(=O)NCC(O)CO)N=C(c2ccc(OCCCO)cc2)O[C@@H]1c1ccccc1CN=[N+]=[N-] (some centres undefined),-0.0479 (inactive)

# Test system: XIP peptide (Xip251-270)
# Experiment: small-molecule binders of XIP peptide, primary screen, biochemical, small-molecule microarray, fluorescence 635/667 nm, 0.5 µg/mL protein (AID 1183)
# Conditions: small-molecule microarray binding, fluorescence 635 nm; higher = more signal
row,Compound,composite z-score
1,COCCOC(=O)N1C(=O)[C@@]2(c3cc(C#CC4(O)CCCCCC4)ccc31)[C@H](C(=O)N1CCCCCCC1)[C@H]1C(=O)O[C@H](c3ccccc3)[C@H](c3ccccc3)N1[C@@H]2c1ccccc1OCCO,0.762
2,CCOC(=O)[C@H]1C/C=C/C[C@H](C(=O)OCC)C(=O)O[C@H]2[C@@H](OC)O[C@H](CO)[C@@H](OC(=O)Nc3ccc4c(c3)OCO4)[C@@H]2OC1=O,0.832
3,C#CCN(C(/C=C/c1ccccc1)CO)C(C(=O)O)c1ccccc1 (centres undefined),-0.722
4,COCC(=C=CC[C@@H](O)c1ccc(CO)o1)CCO,0.344
5,O=C1O[C@H](c2ccccc2)[C@H](c2ccccc2)N2[C@H]1[C@@H](C(=O)O)[C@]1(C(=O)Nc3ccc(C#CC4(O)CCCCCC4)cc31)[C@H]2c1ccc(OCCO)cc1,0.599
6,C=CCOC(=O)[C@H]1[C@@H]2C(=O)O[C@@H](c3ccccc3)[C@@H](c3ccccc3)N2[C@@H](c2ccc(OCCOC(=O)[C@@H]3C[C@@H]4C(=O)NCC(=O)N4[C@@H]3c3ccc(O)cc3)cc2)[C@]12C(=O)Nc1ccccc12,0.854
7,COCCOC(=O)N1C(=O)[C@@]2(c3ccccc31)[C@H](c1ccc(O)cc1)N1[C@H](c3ccccc3)[C@H](c3ccccc3)OC(=O)[C@H]1[C@@H]2C(=O)N1CCc2cc(OC)c(OC)cc2C1,0.794
8,CCOC(=O)C1=C[C@@H](C(C)C)N(S(=O)(=O)c2ccc(C)cc2)[C@H]1c1ccc(C(C)C)cc1,-0.109
9,C=C[C@H](C)[C@@H](O)c1ccc(O)c2ccccc12,0.507
10,O=C1C[C@@](C(=O)NC2CC2)(c2ccc([N+](=O)[O-])cc2)[C@@H](c2ccc(CO)cc2)N1CC12CC3CC(CC(C3)C1)C2,0.611
11,O=c1cccc(CCc2ccccc2)o1,0.903
12,C=CC[C@@]1(C(=O)O)N=C(c2ccc(OCCCO)cc2)O[C@@H]1c1ccccc1N=[N+]=[N-],0.823
13,O=c1cccc(C=Cc2ccccc2)o1,-0.764
14,CC(=O)NCCCC[C@@H]1NC(=O)[C@H]2C[C@@H](C(=O)NCCCCCC[N+](C)(C)C)[C@@H](c3cccc(OCCO)c3)N2C1=O,0.893
15,CC1=C2[C@@H](CCc3ccccc3)OB(O)C[C@@H]2n2c(=O)n(-c3ccccc3)c(=O)n2C1,0.777
16,[N-]=[N+]=Nc1ccccc1[C@H]1OC(c2ccc(OCCCO)cc2)=N[C@@]1(CCS(=O)(=O)c1ccccc1)C(=O)O,0.824
17,COC(=O)[C@@]1(Cc2ccc(OC)cc2)[C@H]2c3cc(C(=O)N4CCCC4)n(Cc4cc(F)cc5c4OCOC5)c3C[C@H]2CN1C(=O)c1ccccc1,0.857
18,COc1ccc(C#Cc2ccc3c(c2)[C@]2(C(=O)N3)[C@H](c3ccc(O)cc3)N3[C@H](c4ccccc4)[C@H](c4ccccc4)OC(=O)[C@H]3[C@@H]2C(=O)NC[C@H](O)c2ccccc2)cc1,0.707

row,Compound,composite z-score
1,CCCNC(=O)[C@@H]1c2ccccc2C(=O)N(Cc2ccccc2)[C@H]1c1ccc(CO)cc1,0.312
2,COC(=O)C[C@H]1O[C@]2(C(=O)N(Cc3ccccc3)c3ccc(NC(C)=O)cc32)[C@@H](C)[C@@H]1[Si](C)(C)c1ccc(OC)cc1,0.27
3,CC(C)NC(=O)[C@@H]1c2ccccc2C(=O)N(Cc2ccccc2Cl)[C@H]1c1ccc(CO)cc1,0.719
4,COc1ccc(C#Cc2ccc3c(c2)[C@]2(C(=O)N3)[C@H](c3ccc(O)cc3)N3[C@H](c4ccccc4)[C@H](c4ccccc4)OC(=O)[C@H]3[C@@H]2C(=O)N2CCCCCCC2)cc1,0.644
5,O=C1C2C=CC(C(O)c3ccc(F)cc3)N(Nc3ccccc3)C2C(=O)N1c1ccccc1 (centres undefined),-0.168
6,NC(=O)NCC#Cc1ccc2c(c1)[C@]1(C(=O)N2)[C@H](C(=O)NC[C@H](O)c2ccccc2)[C@H]2C(=O)O[C@H](c3ccccc3)[C@H](c3ccccc3)N2[C@@H]1c1ccc(O)cc1,0.432
7,COC(=O)C1=CC(CCCO)=CC(C2CC2)N(Cc2sc3ccccc3c2Cl)C=C1C(=O)OC (centres undefined),0.793
8,O=C1O[C@H](c2ccccc2)[C@H](c2ccccc2)N2[C@H]1[C@@H](C(=O)N1CCN(c3ncccn3)CC1)[C@]1(C(=O)Nc3ccccc31)[C@H]2c1ccc(OCCO)cc1,0.219
9,Cc1ccccc1C(O)C1C=CC2C(=O)N(C)C(=O)C2N1N1CCCCC1 (centres undefined),0.576
10,O=C(CS)NCCCCCCNC(=O)[C@H]1C[C@H]2C(=O)N3CCC[C@H]3C(=O)N2[C@H]1c1cccc(OCCO)c1,0.773
11,CCCC[C@@H]1C[C@H]1[C@@H](NC(=O)c1ccc(-c2ccccc2)cc1)c1ccc(-c2ccccc2)cc1,-0.532
12,C=CC(COC(C)=O)NS(=O)(=O)c1ccc(Br)cc1 (centres undefined),0.231
13,O=C1C2C=CC(C(O)c3ccc(B(O)O)cc3)N(Nc3ccccc3)C2C(=O)N1c1ccccc1 (centres undefined),-0.197
14,C=CC[C@]1(C(=O)N2CCOCC2)N=C(c2ccc(OCCCO)cc2)O[C@H]1c1ccccc1,0.362
15,COCCCNC(=O)[C@@]1(C)c2ccccc2C(=O)N(Cc2cc(C(F)(F)F)cc(C(F)(F)F)c2)[C@H]1c1ccc(CO)cc1,0.875
16,COc1ccc(C(=O)Nc2cccc(CN3C(=O)[C@]4(O[C@H](CC(=O)N5CCC[C@H]5CO)[C@@H]([Si](C)(C)c5ccc(OC)cc5)[C@@H]4C)c4ccccc43)c2)cc1,0.687
17,[N-]=[N+]=NCc1ccccc1C[C@@]1(C(=O)NCC(O)CO)N=C(c2ccc(OCCCO)cc2)O[C@@H]1c1ccccc1CN=[N+]=[N-] (some centres undefined),0.748
